# Laboratory results reported in PubChem BioAssay AID602142 (NMMLSC, 2011).
# The list shows a part of the results. Unmarked numbers belong to inactive results. How the calls were made is not given here.
# Target: Lethal factor (Bacillus anthracis) (UniProt P15917)
# Test: anthrax lethal factor cleavage blockers – biochemical, multiplex microsphere, cherry pick 1, confirmation (AID 602142)
# Settings: multiplex microsphere protease cleavage assay, LF; at 10 µM; stronger effect = higher value
# Sequence of Lethal factor (Bacillus anthracis) (P15917 whole entry, looked up): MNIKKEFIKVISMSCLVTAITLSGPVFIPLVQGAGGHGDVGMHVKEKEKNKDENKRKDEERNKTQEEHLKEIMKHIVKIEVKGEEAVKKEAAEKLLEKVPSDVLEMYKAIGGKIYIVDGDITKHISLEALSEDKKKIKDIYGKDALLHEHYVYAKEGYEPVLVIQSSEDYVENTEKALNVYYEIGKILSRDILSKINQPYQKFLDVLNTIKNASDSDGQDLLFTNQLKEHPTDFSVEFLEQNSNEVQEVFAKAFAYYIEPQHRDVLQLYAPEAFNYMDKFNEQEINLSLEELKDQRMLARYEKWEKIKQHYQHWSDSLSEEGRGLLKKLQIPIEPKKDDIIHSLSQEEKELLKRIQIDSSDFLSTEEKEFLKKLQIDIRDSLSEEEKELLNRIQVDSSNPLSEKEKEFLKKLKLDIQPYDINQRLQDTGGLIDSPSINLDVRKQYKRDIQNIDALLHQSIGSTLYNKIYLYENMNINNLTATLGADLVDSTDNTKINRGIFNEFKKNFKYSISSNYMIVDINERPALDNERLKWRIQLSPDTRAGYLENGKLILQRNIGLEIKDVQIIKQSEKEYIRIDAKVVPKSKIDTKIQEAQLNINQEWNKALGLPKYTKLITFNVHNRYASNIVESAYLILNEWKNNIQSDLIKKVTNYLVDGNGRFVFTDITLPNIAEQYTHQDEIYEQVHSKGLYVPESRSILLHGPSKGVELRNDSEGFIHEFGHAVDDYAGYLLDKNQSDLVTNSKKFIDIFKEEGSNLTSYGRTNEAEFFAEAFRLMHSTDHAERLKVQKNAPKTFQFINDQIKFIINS
row,SMILES,inhibition [%]
1,CC(C)Cc1nnc(NC(=O)CCC(=O)Nc2ccc3cn[nH]c3c2)s1,-2.6
2,Clc1ccc(-c2ncc3ccccn23)c(Cl)c1,2.1
3,CCCSc1nc2sc3c(c2c(=O)n1-c1ccc(OC)cc1)CCN(C)C3,4.5
4,Cc1ccccc1NC(=O)c1cc(S(=O)(=O)Nc2cccc(C(=O)O)c2)ccc1Cl,-0.5
5,COCc1cc(=O)[nH]c(SC)n1,-4.9
